Activity calls are given as the source filed them. Rule for the calls: active = hit-call score of the fitted dose curve at least 0.9, where 1 is the maximum; inactive = score below 0.9.
biological target: human Tachykinin Receptor NK1 Agonism, TACR1 (gene 6869) (UniProt P25103); experiment: ERF_TW_GPCR_hTACR1: Eurofins (ERF) G Protein-Coupled Receptor (GPCR) Radioligand Binding LeadHunter Assay for human Tachykinin Receptor NK1 Agonism
Procedure: ERF_TW_GPCR_hTACR1 is a biochemical, single-readout assay that uses extracted gene-proteins in a cell-free assay. Measurements were taken 1.5 hour after chemical dosing in a 96-well plate. See NK1 Human Tachykinin GPCR Binding (Agonist Radioligand) Assay, Panlabs.ERF_TW_GPCR_hTACR1 is an assay component calculated from the ERF_TW_GPCR_hTACR1 assay. It is designed to measure radioligand binding using a type of binding reporter as detected by scintillation counting with radiometry technology.Data from the assay component ERF_TW_GPCR_hTACR1 was analyzed at the assay endpoint, ERF_TW_GPCR_hTACR1, in the positive analysis fitting direction relative to DMSO as the negative control and baseline of activity. Using a type of binding reporter, gain-of-signal activity can be used to understand changes in radioligand binding as they relate to gene TACR1. To generalize the intended target to other relatable targets, this assay endpoint is annotated to the gpcr intended target family, where the subfamily is tachykinin.
Human recombinant neurokinin NK1 receptors expressed in CHO cells are used in modified Tris-HCL buffer pH 7.4. A 36 ug aliquot is incubated with 0.8 nM [3H]Substance P for 90 minutes at 4C. Non-specific binding is estimated in the presence of 10 uM L-703,606. Receptors are filtered and washed, the filters are then counted to determine [3H]Substance P specifically bound. […]

human Tachykinin Receptor NK1 Agonism, TACR1 (gene 6869), sequence (P25103 whole entry, looked up): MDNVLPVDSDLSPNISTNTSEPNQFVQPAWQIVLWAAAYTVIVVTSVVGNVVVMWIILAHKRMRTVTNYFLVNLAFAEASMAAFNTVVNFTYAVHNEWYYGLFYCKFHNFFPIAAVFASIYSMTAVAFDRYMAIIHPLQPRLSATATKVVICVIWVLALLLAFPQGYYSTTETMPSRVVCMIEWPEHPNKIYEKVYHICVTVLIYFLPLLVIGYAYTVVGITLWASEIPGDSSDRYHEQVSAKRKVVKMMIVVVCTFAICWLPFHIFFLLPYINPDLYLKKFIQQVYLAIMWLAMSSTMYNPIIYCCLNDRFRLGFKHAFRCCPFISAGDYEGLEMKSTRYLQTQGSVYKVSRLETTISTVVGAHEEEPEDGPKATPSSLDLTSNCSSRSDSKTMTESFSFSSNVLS

| Compound | outcome | AC50 |
| --- | --- | --- |
| CCCCC[C@H](O)CC(=O)CCc1ccc(O)c(OC)c1 | inactive |  |
| COc1cc(CCC(=O)CC(=O)CCc2ccc(O)c(OC)c2)ccc1O |  | 5 µM (active) |

Reference: PubChem BioAssay AID2284193 (EPA ToxCast)
